# In all, about 370,000 compounds went through this assay and about 2,300 (0.62%) were called active. This is one part of a sample in which actives are shown more often than they occur. A number with no mark means an inactive call.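 The calls were made as follows: active = lowest replicate activation of at least 40%, so every replicate reaches that level; inactive = the rest.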
# Experiment: primary screen for activators of insulin secretion dependent on glucose, INS-1E cells, GLuc reporter luminescence (AID 743287);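 also: 0% = median of neutral control wells and 100% = median of IBMX positive control wells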
# Settings: INS-1E GLuc reporter insulin secretion, 2-3 h, at 16.6 µM, stronger effect = higher value
row,Compound,activation
1,Cc1ccc(S(=O)(=O)N(C)C[C@@H]2Oc3c(NC(=O)C4CCCCC4)cccc3C(=O)N([C@H](C)CO)C[C@H]2C)cc1,-9.86%
2,CCC(=O)N(C)C[C@@H]1Oc2ncc(C#Cc3ccccc3)cc2C(=O)N([C@@H](C)CO)C[C@H]1C,-1.97%
3,Cc1ccnc(NS(=O)(=O)c2ccc(NC(=O)c3ccc(S(=O)(=O)N(C)C)cc3)cc2)n1,7.95%
4,O=C(CN1CCC(NC(=O)C2CC2)CC1)Nc1ccccc1[N+](=O)[O-],96.7% (active)
5,CNC(=O)C[C@H]1CC[C@@H]2[C@H](COc3ccc(NC(=O)C(C)C)cc3C(=O)N2C)O1,4.65%
6,C[C@H](O)C#Cc1ccc2c(c1)O[C@H](CN(C)C(=O)C1CCCCC1)[C@@H](C)CN([C@H](C)CO)S2(=O)=O,4.13%
7,Cc1nc2ccccn2c(=O)c1NC(=O)c1cccs1,3.74%
8,CCCN(CCC)C(=S)Nc1cc(C(=O)OC)ccc1C(=O)OC,20.1%
9,COc1ccc(NC(=O)N(C)C[C@@H]2Oc3ccc(NC(=O)Nc4ccccc4)cc3CC(=O)N([C@H](C)CO)C[C@@H]2C)cc1,-8.36%
10,COC(=O)c1c(C)oc(C)c1S(=O)(=O)NCc1ccc(Cl)cc1,15.9%
11,Fc1c(F)c(C(F)(F)F)c(F)c(F)c1N1CCN(c2ccc3nnc(C(F)(F)F)n3n2)CC1,57% (active)
12,Cc1ccc(COC(=O)CN2C(=O)NC3(CCCC3)C2=O)cc1,6.93%
13,O=C(C[C@@H]1CC[C@@H](NC(=O)c2ccc3c(c2)OCO3)[C@H](CO)O1)NCc1ccc(Cl)cc1,-2.44%
14,COc1ccc(C(=O)OCC(=O)Nc2cccc(C(C)=O)c2)cc1OC,67.3% (active)
15,CCCNC(=O)N1CC(=O)N2[C@H](CO)[C@H](c3ccc(C#Cc4cccc(OC)c4)cc3)[C@H]2C1,-24.3%
16,O=C(c1cnccn1)N1CC(=O)N2[C@H](C1)[C@@H](c1ccc(C3=CCCCC3)cc1)[C@@H]2CO,-9.9%
17,CC(C)CC#Cc1ccc([C@@H]2[C@@H](CO)N3C(=O)CN(C(=O)c4cnccn4)C[C@@H]23)cc1,25.5%
18,CC(C)C#Cc1ccc2c(c1)O[C@@H](CN(C)CC1CCOCC1)[C@H](C)CN([C@H](C)CO)S2(=O)=O,-9.43%
19,CCn1c(SCC(=O)Nc2ccc3c(c2)OCCO3)nnc1C(C)C,13.3%
20,CC(=O)N(C)C[C@@H]1Oc2ccc(N)cc2CC(=O)N(C)C[C@H]1C,-4.42%
21,COc1ccc(-c2ccccc2[C@H]2[C@@H](CO)N(C(=O)c3cccnc3)[C@H]2C#N)cc1,-2.16%

row,Compound,activation
1,O=C1CNC[C@H]2[C@@H](c3ccc(C4=CCCC4)cc3)[C@@H](CO)N12,2.03%
2,CO[C@@H]1CN(C)C(=O)c2cc(NC(=O)c3cccc(Oc4ccccc4)c3)ccc2OC[C@H](C)NC[C@@H]1C,-6.99%
3,CC(=O)Nc1ccc(S(=O)(=O)N2CCC(C(=O)NC3CC3)CC2)cc1,29.2%
4,COC(=O)N1Cc2ccnnc2CC1c1ccccc1Br (stereo not drawn),5.66%
5,CCOc1ncccc1C(=O)NCCc1ccc(OC)cc1,35.2%
6,COc1ccc(/C=C/C(=O)Nc2ccc3c(c2)OCCO3)cc1OC,53.8% (active)
7,COc1ccc(CCNC(=O)C(=O)NCc2ccccc2C)cc1OC,30.4%
8,CCCc1nc(-c2cc3cc(C)ccc3[nH]c2=O)no1,43.8% (active)
9,Cc1ccc(OCCC(=O)OCC(=O)N2c3ccccc3NC(=O)C2(C)C)cc1,-29.1%
10,CCC(=O)Nc1ccc2c(c1)C(=O)N(C)C[C@H](OC)[C@@H](C)CN(Cc1nccs1)[C@H](C)CO2,5.56%
11,CCn1c(C)cc(=O)cc1-c1ccc(Cl)cc1,9.35%
12,CNC[C@H]1Oc2ccc(NC(=O)CCC(F)(F)F)cc2C(=O)N([C@@H](C)CO)C[C@H]1C,4.67%
13,O=C1NCCOCc2cn(nn2)CC[C@@H]1Cc1ccccc1,9.64%
14,COc1ccc2c3c(n(C)c2c1)[C@H](CO)N(C(=O)NC(C)C)CC31CN(CC2CCCCC2)C1,-8.45%
15,Cc1ccccc1S(=O)(=O)N1CC(=O)N2[C@H](CO)[C@@H](c3ccc(C#Cc4ccccc4)cc3)[C@H]2C1,-6.46%
16,CCCCc1nc(NCc2ccccc2)c(C#N)c2c1CCCC2,-17.4%
17,COc1ccc(C2CC(=O)Nc3sc(=N)c4c(N)c(C#N)c(N)nc4c32)cc1OC (stereo not drawn),70.3% (active)
18,C/C(=N/NC(=O)CSc1ccccn1)c1ccc([N+](=O)[O-])cc1,3.45%
19,CCCNC(=O)N1CCC2(CC1)CN(C(=O)c1cccnc1)[C@@H](CO)c1[nH]c3cc(OC)ccc3c12,20.9%
20,OC(c1ccccc1)(c1ccccc1)C1CCN(CCCOc2ccc(-c3ccsc3)cc2)CC1,83.7% (active)
21,C=CCSc1nc2c(c(=O)[nH]1)C(C(C)C)C(C#N)=C(N)O2 (stereo not drawn),71.8% (active)

row,Compound,activation
1,COc1ccc(CCNC(=O)CSc2nc(-c3ccc(OC)c(OC)c3)ccc2C#N)cc1,46.1%
2,O=C(COC(=O)c1cccc(Cl)c1)Nc1ccc2[nH]c(=O)[nH]c2c1,5.13%
3,NC[C@H](Cc1ccccc1)NCCc1cc(C(F)(F)F)cc(C(F)(F)F)c1,143% (active)
4,N#C[C@H]1[C@H](c2ccccc2)[C@@H](CO)N1C(=O)c1cccnc1,1.43%
5,O=C(C[C@@H]1CC[C@H](NC(=O)C2CC2)[C@@H](CO)O1)NCc1ccncc1,-4.07%
6,CCOC(=O)c1oc2ccccc2c1NC(=O)c1cccs1,77.1% (active)
7,COc1ccc(-c2nn3c(-c4ccccc4)nnc3s2)cc1OC,140% (active)
8,CC(C)NC(=O)Nc1ccc2c(c1)C(=O)N(C)[C@H]1CC[C@H](CC(=O)NCC3CCCCC3)O[C@@H]1CO2,5.93%
9,O=C(CN1CCCCC1)Nc1ccccc1C(=O)NC1CC1,22.4%
10,Cc1ccc(CSc2nc3[nH]ncc3c(=O)[nH]2)cc1,23.2%
11,CNC(=S)N/N=C/c1ccc(N2CCOCC2)s1,8.01%
12,COc1ccc(CCNS(=O)(=O)c2ccc(Cl)s2)cc1OC,40.9% (active)
13,Cc1noc(C)c1NC(=O)N(C)C[C@@H]1OCCCC[C@@H](C)Oc2ccc(NC(=O)C3CCCCC3)cc2C(=O)N([C@@H](C)CO)C[C@H]1C,-7.43%
14,COc1ccc(/C=C/C(=O)Nc2ccc(C34CC5CC(CC(O)(C5)C3)C4)cc2)cc1OC,11.4%
15,COc1ccc(-c2ccccc2[C@H]2[C@@H](C#N)N(C(=O)C3CCC3)[C@@H]2CO)cc1,-4.21%
16,CCN(CC)S(=O)(=O)c1ccc2nc(COC(=O)c3n[nH]c4ccccc34)[nH]c2c1,57.7% (active)
17,Cc1ccc(-c2ccc3c(c2)O[C@@H](CN(C)C(=O)NC(C)C)[C@@H](C)CN([C@H](C)CO)S3(=O)=O)cc1,4.12%
18,COc1cccc(CNC(=O)[C@@H]2[C@@H](CO)[C@@H]3Cn4c(ccc(-c5cccnc5)c4=O)[C@@H]3N2C)c1,-0.31%
19,COc1ccc(CN2[C@@H](CO)[C@@H]3c4ccccc4N(C(=O)Nc4ccccc4)C[C@@H]32)cc1,-18.4%
20,CN1CCCc2nc(-c3ccccc3)ccc21,15.2%
21,C/C=C/c1ccc2c(c1)O[C@H](CN(C)C)[C@H](C)CN([C@H](C)CO)S2(=O)=O,14.9%
